Screening data (PubChem BioAssay)
LGR2 inh: inhibitors of bursicon-induced Drosophila LGR2 receptor cAMP signaling | inhibition, % at 9.99 µM | hit rate 0.35% among 380,000 | HEK293 LGR2, CRE-luciferase, bursicon-stimulated, 4 h | AID 720647;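 active = drop in luminescence signal, shown as inhibition above about 50% in the replicate tests, limit read from the data, passing the limit was not always enough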;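 note: agonist challenge used bursicon conditioned medium at about half maximal strength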
CF NFkB inh: inhibitors of cystic fibrosis induced NF-kB; KKLEB NF-kB-GFP reporter, PAF-induced, GFP fluorescence overnight; inhibition, % at 5 µM; hit rate 0.86% among 360,000;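 active = at least 50% inhibition at 5 µM, scaled per plate between neutral and stimulator controls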;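 note: PAF is a Pseudomonas aeruginosa culture filtrate used as stimulus; plate controls were PAF-stimulated DMSO wells for no effect and unstimulated DMSO wells for full effect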
TWEAK Fn14 block: blocks TWEAK-Fn14 interaction in a reporter cell assay; TWEAK-stimulated Fn14 reporter cells, luciferase luminescence, 8 h; inhibition, % at 10 µM; hit rate 2% among 360,000; in the data active = inhibition above about 50%
HIF-2a block: blocks HIF-2a reporter activity. 786-0 RCC cells HIF-2a reporter, luciferase luminescence, overnight. hit rate 0.72% among 360,000. inhibition, % at 18.8 µM. AID 624352;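 active = inhibition of the luminescence signal of 40% or more relative to plate controls, in a single-dose primary screen at 18.75 µM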
hiPSC survival: increases survival of single human iPS cells; survival enhancement, % at 20 µM; AID 602274; hit rate 0.044% among 360,000; hiPSC single-cell survival, ATPlite luminescence; 100% = ROCK inhibitor wells, 0% = DMSO; in the data active = survival enhancement above about 18%;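 note: cells exposed to compounds for 16 hours before the ATP read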
KKLEB cytotox: counter-screen for CF NF-kB inhibitors: cytotoxicity. KKLEB CF airway cells viability, ATPlite luminescence, overnight; hits give low values; cells stimulated with P. aeruginosa culture filtrate. activity change (cytotoxicity), % at 5 µM. hit rate 0.36% among 360,000. AID 602141;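 active = corrected activity change at or below -50% at 5 µM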
CF NFkB conf: confirmation of cystic fibrosis induced NF-kB inhibitors; shares compounds with CF NFkB inh; KKLEB CF airway cells, PAF-induced NF-kB-GFP fluorescence, overnight; inhibition, % at 5 µM; hit rate 64% among 1,300; AID 602472; in the data active = inhibition above about 40%;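 note: stimulus PAF is a Pseudomonas aeruginosa filtrate and not platelet activating factor; plate controls were DMSO wells with stimulus for no effect and unstimulated DMSO wells for full effect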
Numbers without * were called inactive. A selection: hits, their analogues and other compounds. The true share with any hit is near 2.3%.

Results for COc1cccc(NC(=O)Cn2nnc(C(=O)Nc3cc(Cl)ccc3OC)c2N)c1 ?
LGR2 inh: 13; CF NFkB inh: 56*; TWEAK Fn14 block: 5; HIF-2a block: 0; hiPSC survival: 1; KKLEB cytotox: -36; CF NFkB conf: 9

What do the screens show for `COc1ccc(-c2cnc(N)nc2-c2ccc(OC)cc2O)cc1`?
LGR2 inh: 13; CF NFkB inh: 56*; TWEAK Fn14 block: 46; HIF-2a block: 31; hiPSC survival: -5; KKLEB cytotox: -13; CF NFkB conf: 51*

What do the screens show for `Cc1ccc(NC(=O)c2ccccc2NS(=O)(=O)c2ccc(Cl)s2)cc1S(=O)(=O)N1CCOCC1`?
LGR2 inh: inconclusive; CF NFkB inh: 57*; TWEAK Fn14 block: 78*; HIF-2a block: -8; hiPSC survival: 2; KKLEB cytotox: -49; CF NFkB conf: 80*

How did O=S(=O)(N[C@@H]1CC[C@H](CCn2cc(-c3ccccn3)nn2)O[C@@H]1CO)c1cccc(Cl)c1 do in these assays?
LGR2 inh: 0

How did CCCOc1ccc(C(=O)N/N=C/c2c[nH]c3ccc(Br)cc23)cc1 do in these assays?
LGR2 inh: 2; CF NFkB inh: 2; TWEAK Fn14 block: 8; HIF-2a block: 14; hiPSC survival: 3; KKLEB cytotox: 2

What do the screens show for `Cc1c(C(=O)NCc2ccc(Cl)c(Cl)c2)sc(=O)n1Cc1ccc(C(=O)N(C)C)cc1`?
LGR2 inh: 9; CF NFkB inh: 0; TWEAK Fn14 block: 20; HIF-2a block: 12; hiPSC survival: 3; KKLEB cytotox: 5

What do the screens show for `O=C(COc1ccc(Cl)cc1)Nc1ncc([N+](=O)[O-])s1`?
LGR2 inh: 35; CF NFkB inh: 57*; TWEAK Fn14 block: 79*; HIF-2a block: -240; hiPSC survival: -1; KKLEB cytotox: -49; CF NFkB conf: 75*

Results for CN1C(=O)c2cc(NC(=O)C3CCCCC3)ccc2OC[C@@H]2O[C@@H](CC(=O)NCC3CCCCC3)CC[C@H]21 ?
LGR2 inh: -8

How did N#Cc1cc([N+](=O)[O-])c(-n2nnc3ccccc32)c([N+](=O)[O-])c1 do in these assays?
CF NFkB inh: -12; TWEAK Fn14 block: 9; HIF-2a block: 23; hiPSC survival: 1; KKLEB cytotox: 12

What do the screens show for `C=C(C)COc1ccc(-c2[nH]ncc2-c2ccc(OC)cc2)c(O)c1`?
LGR2 inh: 1; CF NFkB inh: 53*; TWEAK Fn14 block: 55*; HIF-2a block: 5; hiPSC survival: 0; KKLEB cytotox: 2; CF NFkB conf: 72*

Results for C[C@@H]1CN([C@H](C)CO)C(=O)c2cc(-c3cccc(C(=O)N(C)C)c3)cnc2O[C@@H]1CN(C)S(=O)(=O)c1ccccc1 ?
LGR2 inh: 16

Results for CCCC#Cc1ccc([C@H]2[C@H]3CN(S(=O)(=O)Cc4ccccc4)CC(=O)N3[C@H]2CO)cc1 ?
LGR2 inh: 7

Results for C[C@H](CO)N1C[C@H](C)[C@H](CN(C)C(=O)Nc2ccc(F)cc2)Oc2ncc(C#C[C@@H](C)O)cc2C1=O ?
LGR2 inh: 29

Results for COCCNc1ncnc2c1cnn2-c1ccc(Cl)cc1 ?
CF NFkB inh: 9; TWEAK Fn14 block: 54*; HIF-2a block: -194; hiPSC survival: -3; KKLEB cytotox: -3

What do the screens show for `C[C@@H]1CCCCO[C@H](CN(C)C(=O)Nc2ccc(C(F)(F)F)cc2)[C@@H](C)CN([C@H](C)CO)C(=O)c2cc(NC(=O)Nc3ccc(C(F)(F)F)cc3)ccc2O1`?
LGR2 inh: 6

Results for COc1ccc([C@H]2CC(=O)C=C(c3ccc(OC)c(OC)c3)C2)cc1 ?
LGR2 inh: -13; CF NFkB inh: 57*; TWEAK Fn14 block: -10; HIF-2a block: -62; hiPSC survival: 6; KKLEB cytotox: -17; CF NFkB conf: 36

Results for CCc1nc(Cl)c(C#N)c2c1CCCC2 ?
LGR2 inh: 7; CF NFkB inh: 55*; TWEAK Fn14 block: 46; HIF-2a block: 28; hiPSC survival: 1; KKLEB cytotox: 0; CF NFkB conf: 75*

What do the screens show for `c1ccc(-c2nc3nonc3nc2-c2ccccc2)cc1`?
CF NFkB inh: 72*; TWEAK Fn14 block: 20; HIF-2a block: 25; hiPSC survival: 0; KKLEB cytotox: -17; CF NFkB conf: 66*

Results for CN1CCN(C(=O)C[C@@H]2C[C@H]3c4cc(NC(=O)Nc5ccccc5F)ccc4O[C@H]3[C@H](CO)O2)CC1 ?
LGR2 inh: -3

Results for CC(=O)c1c(C)n(-c2ccc(C)cc2C)c2ccc(O)cc12 ?
LGR2 inh: 21; CF NFkB inh: 65*; TWEAK Fn14 block: 58*; HIF-2a block: 34; hiPSC survival: 0; KKLEB cytotox: -10; CF NFkB conf: 69*

How did Cc1ccc(Cl)cc1-c1cc(C(=O)NCc2cc(C(F)(F)F)cc(C(F)(F)F)c2)[nH]n1 do in these assays?
CF NFkB inh: 59*; TWEAK Fn14 block: 61*; HIF-2a block: -29; hiPSC survival: 0; KKLEB cytotox: -31; CF NFkB conf: 63*

Results for CC(=O)c1ccc(-c2cnc3c(NC=O)cc(-c4ccccc4Oc4ccccc4)cn23)cc1 ?
LGR2 inh: -3; CF NFkB inh: 58*; TWEAK Fn14 block: 59*; HIF-2a block: 24; hiPSC survival: -1; KKLEB cytotox: -27; CF NFkB conf: 45*

What do the screens show for `COc1ccc2c3c([nH]c2c1)[C@@H](CO)N(C(=O)c1ccncc1)CC31CN(C(=O)C2CCC2)C1`?
LGR2 inh: -23

What do the screens show for `CO[C@@H]1CN(C)C(=O)c2ccc(NC(=O)c3ccc4c(c3)OCO4)cc2OC[C@@H](C)N(CCC(F)(F)F)C[C@@H]1C`?
LGR2 inh: 3

What do the screens show for `CCOC(=O)C1=C(N)Oc2cc(C)n(C)c(=O)c2C1c1ccncc1` (stereo not drawn)?
CF NFkB inh: 5; TWEAK Fn14 block: -10; HIF-2a block: 5; hiPSC survival: -2; KKLEB cytotox: -7
